Consider eight compounds from PubChem BioAssay (NCI).

Structures are written as SMILES. The panel holds about 83,000 compounds, 20% with a hit somewhere; the sample as a whole holds those more often.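 Growth was measured after 48 h exposure to one concentration of compound in 96-well plates. Values under 10 count as active.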 Values without a mark were called inactive. Activity calls are given as the source filed them.

Test in all cases: NCI-60 one-dose screen, 48 h (100 = growth as untreated, 0 = no growth, -100 = all killed)
What all share (conditions): 10 µM unless noted

The subject of test [1] is DU-145 prostate.
Test [2] deals with K-562 leukemia.
In test [3] the test system is MALME-3M melanoma.
The subject of test [4] is MDA-MB-231 breast.
Test [5] relates to RXF 393 renal.
The test system of test [6] is SF-268 CNS.
The test system of test [7] is SF-539 CNS.
For test [8], the system named is UACC-257 melanoma.
Test [9] has as its system M14 melanoma.
Test [10] relates to HCT-15 colon.
The test system of test [11] is HT29 colon.
Test [12] deals with SNB-75 CNS.
Test [13] relates to SNB-19 CNS.
In test [14] the test system is U251 CNS.
Test [15] has as its system PC-3 prostate.
Test [16] has as its system SK-MEL-5 melanoma.
The subject of test [17] is UACC-62 melanoma.
Test [18] concerns LOX IMVI melanoma.
For test [19], the system named is SK-MEL-28 melanoma.

For `COc1ccc(-c2cnc3ccnn3c2-c2cc(OC)c(OC)c(OC)c2)cc1`, the growth is 20% in test [1]; 5.43% (active) in [2]; 67.5% in [3]; 50.3% in test [4]; 1.8% (active) in [5]; 53.3% in test [6]. Moreover, the growth is -13.4% (active) in [7]; 58.4% in test [8]; 21.5% in test [9]; 27.8% in test [10]; 8.99% (active) in test [11]; 5.62% (active) in [12]. In addition, the growth in [13] is 56.4%; in test [14], 37.7%; in test [15], 29.9%; in test [16] it was 13.6%; in test [17], 42.3%; in [18], 42.5%. Besides, the growth in test [19] is 71.1%.

On to `COc1ccc(-c2[nH]nc(N)c2-c2cc(OC)c(OC)c(OC)c2)cc1`, for which the growth in test [1] was 2.62% (active); in test [2] it was -15.6% (active); in [3], 25.8%; in test [4] it was -10.6% (active); in test [5], 20%; in test [6], 15.1%. In addition, the growth in test [7] was -13.1% (active); in test [8] it was 58.1%; in [9], -5.11% (active); in test [10], 10.1%; in test [11] it was -2.71% (active); in [12] it was 54.9%. Further, the growth was 48.8% in test [13]; 6% (active) in [14]; 6.31% (active) in test [15]; -16.5% (active) in test [16]; 23.8% in test [17]; 12.1% in test [18]. The growth in test [19] was 47.8%.

In the case of `Cn1nc(C(F)(F)F)cc1-c1cc(Cl)c(OCc2ccc(Cl)cc2)c(-c2ccc(Cl)c(C(F)(F)F)c2)c1O`, the growth in [1] is 11.5%; in test [2] it was 8.16% (active); in [3], -26.5% (active); in test [4], -21.8% (active); in [5], -17.6% (active); in test [6], 2.82% (active). Besides, the growth in test [7] was -12.5% (active); in [8], 1.55% (active); in test [9], -13.5% (active); in test [10], 6.63% (active); in test [11], 5.38% (active); in test [12] it was -8.74% (active). Also, the growth is 17.4% in [13]; 8.94% (active) in test [14]; 7.86% (active) in test [15]; -53.3% (active) in [16]; 4.43% (active) in test [17]; 12.4% in test [18]. For the same compound, the growth in test [19] is 13.7%.

Regarding `CC(C)COC(=O)NC(C)(C)C`, the growth in test [1] is 115%; in test [2] it was 92.8%; in test [3], 107%; in [4], 119%; in test [5] it was 113%; in test [6], 109%. Also, the growth is 101% in [7]; 102% in test [8]; 104% in [9]; 98% in test [10]; 93% in test [11]; 86.7% in test [12]. The growth in [13] was 111%; in test [14] it was 107%; in test [15], 102%; in test [16], 109%; in test [17], 107%; in test [18] it was 103%. Also, the growth in test [19] is 113%.

On to `CCc1ccc(Nc2ncnc3c2cnn3-c2cccc(Br)c2)cc1`, for which the growth in test [1] was 104%; in test [2] it was 106%; in [3] it was 99%; in [4], 103%; in [5] it was 100%; in [6] it was 98%. Moreover, the growth in test [7] was 102%; in test [8] it was 88.6%; in test [9], 98.6%; in [10], 101%; in [11] it was 108%; in [12], 78.4%. Moreover, the growth in [13] was 95.3%; in test [14] it was 94.3%; in test [16] it was 96.6%; in [17], 91.7%; in [18], 96.3%; in [19], 107%.

In the case of `CCN(CC)Cc1cc(Nc2ccnc3cc(Cl)ccc23)cc(-c2ccc(Cl)cc2)c1O`, the growth in test [1] is 26.1%; in test [2], 18.8%; in test [3], 10% (active); in test [4], 48.7%; in test [5] it was 46.4%; in test [6], 8.65% (active). For the same compound, the growth in test [7] is -25.6% (active); in test [8] it was 10.5%; in [9], 10.2%; in test [10], 25.2%; in [11] it was 22.7%; in test [12] it was -35.9% (active). Further, the growth was 32.8% in test [13]; 0.662% (active) in test [14]; -49.6% (active) in test [16]; 60.8% in test [17]; 0.179% (active) in test [18]; 46% in [19].

Take `COc1ccc(/C=c2\c(=O)n(-c3ccccc3)c3nn4c(=O)c(=O)[nH]nc4n23)cc1`: the growth is 115% in test [1]; 122% in test [2]; 104% in [3]; 122% in test [4]; 123% in [5]; 104% in [6]. The growth was 103% in [7]; 110% in test [8]; 99.5% in test [9]; 106% in test [10]; 110% in test [11]; 109% in [12]. For the same compound, the growth in test [13] was 111%; in test [14], 112%; in [16], 101%; in test [17], 101%; in test [18] it was 96.3%; in test [19], 131%.

For the compound `Cc1cc(-c2nnc(/C=C/c3ccc4c(c3)OCO4)o2)n[nH]1`, the growth was 83.4% in test [1]; 23.5% in [2]; 49.4% in test [3]; 54.4% in test [4]; 85.5% in test [5]; 74.9% in test [6]. Besides, the growth in test [7] was 46.3%; in [8] it was 78.1%; in test [9] it was 46.3%; in test [10] it was 44.3%; in [11], 23%; in [12], 51.3%. Further, the growth in test [13] is 86.8%; in [14] it was 85.1%; in test [15], 74.3%; in test [16] it was 70.9%; in [17] it was 69.5%; in test [18] it was 52.5%. Further, the growth in test [19] is 71.5%.
